Measured values published in PubChem BioAssay (NCATS).
Inconclusive results are not listed. A number with no mark means an inactive call. Active and inactive are the calls of the source. The call rests on the fitted dose curve; in most records, active means well fitted cell-killing curve with a large enough effect; inconclusive means small, poorly fitted or top-dose-only effect; inactive means no such curve, though single readings can be large or run the other way.

Assay: qHTS of pediatric cancer cell lines to identify multiple opportunities for drug repurposing: Primary screen for LAN-5 cells (AID 1347100)
Settings: LAN-5 neuroblastoma viability, CellTiter-Glo luminescence, 48 h; series mostly up to 46 µM; activity change, negative = cytotoxic: at the top concentration
Text: Drug repurposing or repositioning has been offered as a strategy for drug development in oncology programs. This approach has special potential for childhood cancers and other rare or orphan diseases, where the expected return on new drug development has been a disincentive to pharmaceuticals.
In this project we exploit the poly-pharmacology of drugs to discover new indications via phenotypic screening of a panel of 19 well-characterized cell lines derived from solid tumors seen in children and adolescents. The goal is to identify approved drugs with previously unrecognized anticancer properties that has the potential to reveal new mechanisms and biological processes involved in carcinogenesis or drug resistance. We employed a titration-based paradigm (quantitative high-throughput screening or qHTS), where all compounds were tested at multiple concentrations for their effect on cell viability. Concentration-response curves (CRCs) were derived directly from the primary screen, and both potency and efficacy values were used to identify compounds with robust bioactivity profiles. We screened the NIH Chemical Genomics Center (NCGC) Pharmaceutical Collection (NPC) and Mechanism Interrogation Plate (MIPE) small molecule collections of approved and investigational compounds against these cell lines; and measured metabolically active cells after 48 hours of compound treatment as a proxy for cell viability.
Assay Submitter: Nathalia J. Martinez, National Center for Advancing Translational Sciences, National Institutes of Health, Rockville, MD, USA; email: natalia.martinez@nih.gov
[1] Shen, M et al. Quantitative high-throughput phenotypic screening of pediatric cancer cell lines identifies multiple opportunities for drug repurposing. Oncotarget 2017 Dec 19;9(4):4758-4772. PMID 29435139.
The cells were obtained from University of North Carolina (UNC), Pediatric Preclinical Testing Program (PPT), and Coriell Institute (CI).
qHTS cell viability assay:
Cells were assayed in growth media at a density of 500-1,000 cells/well. Five microliters of cells were dispensed into 1,536-well, white, solid-bottom, TC-treated plates (Greiner Bio One) using a multidrop dispenser and incubated at 37 degrees C, 5% CO2, under a humidified atmosphere for 5 hours. Twenty-three nanoliters of compounds and controls (neutral control DMSO or positive control bortezomib at final concentration of 2.3 µM) were subsequently transferred by Kalypsys pintool. For primary screens, the MIPE collection was tested at 11-point dilutions (final concentrations range from 0.78 nM to 46 µM) and the NPC collection at 8-point dilutions (final concentrations range from 0.59 nM to 46 µM). Compounds tested in follow-up screens were assayed at 11-point dilutions. Cells were incubated for 48 hours, followed by addition of 3 µL of CellTiter-Glo (Promega). After a 15 min incubation at room temperature, samples were analyzed for luminescence intensity using a ViewLux High-throughput CCD imager equipped with clear filters.
Potency means the concentration at half of the fitted maximal effect.

Row | Compound | activity change, negative = cytotoxic | Potency
1 | Cc1sccc1Br | 17.1% | 
2 | CNC(=O)c1c(I)c(NC(C)=O)c(I)c(C(=O)O)c1I | 10% | 
3 | CC1(C)O[C@@H]2C[C@H]3[C@@H]4C[C@H](F)C5=CC(=O)C=C[C@]5(C)[C@@]4(F)[C@@H](O)C[C@]3(C)[C@]2(C(=O)CO)O1 | 4.42% | 
4 | CC(Oc1c(Cl)cccc1Cl)C1=NCCN1 (stereo not given) | 21.9% | 
5 | CCN(CC)C(=O)C1CN2CCc3cc(OC)c(OC)cc3C2CC1OC(C)=O (stereo not given) | 7.18% | 
6 | CCCCN(CCCC)C(C(N)=O)c1ccc(OC)cc1 (stereo not given) | -7.2% | 
7 | CC(=O)OCC(=O)Nc1cc(C#N)cc(NC(=O)COC(C)=O)c1Cl | 2.39% | 
8 | O=C(Oc1ccccc1)c1ccccc1O | -2.94% | 
9 | CC(C)(C)C(O)/C=C/c1ccc2c(c1)OCO2 (stereo not given) | 7.91% | 
10 | CCC(CN)=C(c1ccccc1)c1ccccc1 | -8.74% | 
11 | CC(C)(C)CC(=O)OCC(=O)[C@@]1(O)CC[C@H]2[C@@H]3CCC4=CC(=O)C=C[C@]4(C)[C@H]3[C@@H](O)C[C@@]21C | -26.3% | 
12 | CN1[C@@H]2CC[C@H]1CC(NC(=O)n1c(=O)[nH]c3ccccc31)C2 (stereo not given in full) | 4.02% | 
13 | CCC(=O)O[C@]1(C(=O)COC)[C@@H](C)C[C@H]2[C@@H]3CCC4=CC(=O)C=C[C@]4(C)C3(F)[C@@H](O)C[C@@]21C (stereo not given in full) | 5.67% | 
14 | O=C(CCCl)NCc1ccccc1 | 15.6% | 
15 | N#CSCC(=O)O | 20.1% | 
16 | Cc1onc(-c2ccccc2)c1C(=O)Cl | -2.86% | 
17 | CCOc1ccc(NS(=O)(=O)c2ccc(N)cc2)nn1 | 1.7% | 
18 | CN(C(=O)C(Cl)Cl)c1ccc(OC(=O)c2ccco2)cc1 | 10.8% | 
19 | CC(C)Cc1ccc(C(C)C(=O)OCc2ccccn2)cc1 (stereo not given) | -27.1% | 
20 | CCn1ccc(NS(=O)(=O)c2ccc(N)cc2)nc1=O | 2.74% | 

Row | Compound | activity change, negative = cytotoxic | Potency
21 | NC(=O)NS(=O)(=O)c1ccc(Cl)cc1 | 10.6% | 
22 | Oc1ccccc1 | 13% | 
23 | CC(C)(C)C(=O)OCOC(=O)C1N2C(=O)CC2S(=O)(=O)C1(C)C (stereo not given) | 2.45% | 
24 | O=C(O)/C=C(\CC(=O)O)C(=O)O | 16.4% | 
25 | CN(C)CCOC(c1ccccc1)c1ccc(Br)cc1 (stereo not given) | -26.7% | 
26 | Brc1ccccc1-c1ccccc1 | 13.8% [at 92.7 µM] | 
27 | CC(=O)OCC(=O)[C@@]1(O)CCC2C3CCC4=CC(=O)CC[C@]4(C)C3[C@@H](O)C[C@@]21C (stereo not given in full) | 5.55% | 
28 | Nc1ccc(C(=O)N2CC3CC(CN(Cc4ccccc4)C3)C2)cc1 | 41.2% | 
29 | COC(=O)c1cc(S(N)(=O)=O)ccc1OC | 6.21% | 
30 | CCCC(CCC)(C(=O)OCC)C(=O)OCC | 4.59% | 
31 | CN(C)CCN(Cc1ccsc1)c1ccccn1 |  | 1 nM (active)
32 | CCS(=O)(=O)c1ccc(OC)c(C(=O)OC)c1 | 29.3% | 
33 | CC(C)OP(=O)(CP(=O)(OC(C)C)OC(C)C)OC(C)C | 5.27% | 
34 | O=C1CC[C@H](C(=O)N2CCCCC2)N1 | 1.58% | 
35 | C=C(C)C(=O)OCC(O)CO (stereo not given) | -10.8% | 
36 | CNC(=O)c1cnn(-c2nc(N)c3ncn([C@@H]4O[C@H](CO)[C@@H](O)[C@H]4O)c3n2)c1 | 1.83% | 
37 | CNC[C@H](O)[C@@H](O)[C@H](O)[C@H](O)CO | 17.9% | 
38 | C/C(=N/NC(=O)c1ccncc1)C(=O)O | 28.4% | 
39 | CC1CC(=O)NN=C1c1ccc(NCC(C)(C)NCC(O)COc2cc(Cl)ccc2C#N)cc1 (stereo not given) | -10.9% | 
40 | CCCC(=O)O[C@]1(C(=O)COC(=O)CC)CC[C@H]2[C@@H]3CCC4=CC(=O)CC[C@]4(C)[C@H]3[C@@H](O)C[C@@]21C | 2.21% [at 16.1 µM] | 
